Laboratory results published in ChEMBL document CHEMBL1157539, “Thousands of chemical starting points for antimalarial lead identification” (Nature, 2010).

How the values were obtained:
Format in all cases: functional
[1] = system: Plasmodium falciparum; assay: GSK_TCMDC: Inhibition of Plasmodium falciparum 3D7 in whole red blood cells, using parasite LDH activity as an index of growth. Test compounds present at 2uM
[2] = system: Plasmodium falciparum; assay: GSK_TCMDC: Inhibition of Plasmodium falciparum Dd2 in whole red blood cells, using parasite LDH activity as an index of growth. Test compounds present at 2uM
[3] = system: HepG2; assay: GSK_TCMDC: Percent inhibition of human HepG2 cell line. Test compounds present at 10uM.

O=C(NCCN1CCCC1)N1CCCN(c2ncnc3cc(-c4ccc(F)cc4)sc23)CC1.O=C(O)C(F)(F)F
Inhibition [1]: 81% | Inhibition [2]: 19% | Inhibition [3]: 5%

Cc1cc(NC(=O)Nc2ccc(Oc3ccccc3)cc2)c2ccccc2n1
Inhibition [1]: 91% | Inhibition [2]: 28% | Inhibition [3]: 2%

CCCN1CCCN(Cc2cccc(NC(=O)c3ccc(-c4ccccc4)cc3)c2)CC1.O=C(O)C(F)(F)F
Inhibition [1]: 92% | Inhibition [2]: 15% | Inhibition [3]: 34%

Cc1cc(NCCC(=O)NCc2cccc(F)c2)nc(Nc2ccccc2)n1.O=C(O)C(F)(F)F
Inhibition [1]: 94% | Inhibition [2]: 15% | Inhibition [3]: 0%
